According to PubChem BioAssay AID2315 (National Center for Advancing Translational Sciences (NCATS), 2010):
“And” between values parts separate entries of the source, which are not always exact repeats. Equal values may be shown once. About 27,000 (9.3%) of roughly 290,000 compounds were called active. The sample holds actives, similar compounds and a random draw of the others, so the mix is not that of the screen. Cut-off read from the data, not from the text of the source: active = inhibition mostly above about 28% (no sharp cut-off); inactive = mostly below about 43%.

Assay: A qHTS for Small Molecule Inhibitors of Shiga Toxin; note: 0% is about no effect
Settings: Vero cells, Shiga toxin protein synthesis inhibition reporter; at 38.7 µM, stronger effect = higher value

Compound | inhibition
COc1cccc(CC2(CO)CCCN(CC3=Cc4cc(OC)ccc4OC3)C2)c1 (stereo not drawn) | -9.4% (inactive)
CCc1ccc(NC(=O)C(=O)N/N=C(\C)CC(=O)NCCOC)cc1 | 63.4% (active)
S=C(Nc1cccc(Cl)c1)Nc1ccc2cn[nH]c2c1 | 34.5% (inactive)
CC(Cc1cccs1)N(Cc1ccc(Cl)cc1)C(=O)c1ccncc1 (stereo not drawn) | -3.64% (inactive)
CCc1ccc(-c2cc(C)no2)cc1S(=O)(=O)NCCc1ccc(S(N)(=O)=O)cc1 | -11% (inactive)
CCNC(=S)N(CCN(CC)CC)Cc1cc2cc3c(cc2[nH]c1=O)OCCO3 | 37.5% (inactive)
COC(=O)c1sc(NC(=O)c2csc3c2CCCC3)nc1C | 76.1% (active)
O=C(Nc1cccc2cccnc12)c1cccc(Cl)c1 | 87.7% (active)
CC(C)Sc1ncnc2c1cnn2-c1ccccc1 | 96.6% (active)
COc1ccc(S(=O)(=O)NCCCCOc2ccc(Cl)cc2)cc1 | -5.02% (inactive)
COc1cc2ccccc2cc1C(=O)Nc1nc(C)c(C(C)=O)s1 | 69.5% (active)
Cc1ccc(O)c(NC(=O)c2cc(-c3ccco3)on2)c1 | 81.4% (active)
O=C(OCCN1C(=O)c2ccccc2C1=O)Oc1ccccc1 | -2.38% (inactive)
COCc1cc(C)n(CC(=O)NCC2CCCO2)c(=O)c1C#N (stereo not drawn) | -20.7% (inactive)
CCOC(=O)C(C)n1cnc2sc(C)c(C)c2c1=O (stereo not drawn) | 17.6% (inactive)
Cn1c(=O)c2c(SCC(=O)NCC3CCCO3)nc(CC(C)(C)C)nc2n(C)c1=O (stereo not drawn) | -7.65% (inactive)
COc1ccc(C(=O)Nc2ccccc2C(=O)N/N=C/c2ccc(O)c(OC)c2)cc1 | -21.6% (inactive)
COc1ccc(/C=C/c2nnc(NC(=O)C(C)C)s2)cc1 | 42.3% (active)
Cc1ccc(C)c(N2CCN(S(=O)(=O)c3c(C)[nH]c(C)c3C(=O)N3CCCC3)CC2)c1 | 3.26% (inactive)
COCC(=O)Nc1c(C(=O)N2CCCC2)oc2ccccc12 | 3.56% (inactive)
Cc1ccc(CNC(=O)c2ccc(CS(=O)Cc3cccc(Cl)c3)o2)cc1 (stereo not drawn) | -5.59% (inactive)
O=C(CN1C(=O)S/C(=C\c2ccccc2F)C1=O)NCCCn1ccnc1 | 1.8% (inactive)
O=C(N/N=C\c1cc(Br)c(Br)o1)C1COc2ccccc2O1 (stereo not drawn) | 10.7% (inactive)
Cc1cc(OCC(=O)Nc2c(C)n(C)n(-c3ccccc3)c2=O)ccc1[N+](=O)[O-] | -12.8% (inactive)
O=C(Nc1nnc(S(=O)(=O)N2CCCCCC2)s1)c1cccc(Br)c1 | -2.66% (inactive)

Compound | inhibition
CCOc1ccccc1NC(=S)NC(=O)CCc1ccccc1 | -2.78% (inactive)
COc1cccc(NC(=O)COC(=O)CCOc2ccccc2OC)c1 | -8.03% (inactive)
Cc1cccc(CSc2ccc(-c3cccs3)nn2)c1 | 36.9% (active)
CC1CCCCC1NC(=O)CCS(=O)(=O)c1ccc2c(c1)NC(=O)CO2 (stereo not drawn) | 49.7% (inactive)
CC(C(=O)NCCc1ccc(S(N)(=O)=O)cc1)N1C(=O)CC(C)(C)Sc2ccccc21 (stereo not drawn) | -10.5% (inactive)
O=C(CNC(=O)c1ccc(F)cc1)c1ccccc1 | 90.2% (active)
Cc1ccc(C(=O)NCCNS(=O)(=O)c2ccccc2)cc1 | 1.8% (inactive)
Cc1sc2ncn(CC(=O)NCCCC(=O)N3CCN(c4ccccc4F)CC3)c(=O)c2c1C | -6.47% (inactive)
Cc1ccc(NC(=O)c2sccc2C)cc1[N+](=O)[O-] | 87.3% (active)
O=C(/C(=C/c1cccc(Cl)c1)c1nc2ccccc2[nH]1)c1ccccc1 | 37.9% (inactive)
O=C(CCC(=O)OCc1ccc(Cl)cc1)Nc1ccccc1 | -15.7% (inactive)
O=C(Nc1nc2ccccc2s1)c1ccc2c(c1)OCO2 | 39.2% (active)
O=C(NCc1ccccn1)c1cc(-c2ccccc2Cl)on1 | 162% (active)
CC(C)CC(=O)Nc1ccc(Cc2ccncc2)cc1 | -5.26% (inactive)
O=C(CN1C(=O)/C(=C/c2ccccc2F)Sc2ccccc21)NCc1cccnc1 | 13.6% (inactive)
COc1ccc(CN2C3CCCC2CC(NC(=O)c2cccc(F)c2)C3)cc1 (stereo not drawn) | 14.6% (inactive)
COCC1CCN(C(=O)c2ccc3oc(Cc4ccccc4)nc3c2)C1 (stereo not drawn) | 42.2% (active)
COc1ccc(S(=O)(=O)Nc2c(C)n(C)n(-c3ccccc3)c2=O)cc1 | 1.34% (inactive)
CSc1nsc(SCC(=O)Nc2cc(C(=O)O)ccc2C)n1 | -7.57% (inactive)
O=C(c1cc(-c2ccncc2)nc2ccccc12)N1CCC2(CC1)OCCO2 | 11.7% (inactive)
COc1cc(CNCc2ccc(OC)c3ccccc23)cc(OC)c1OC | -2.52% (inactive)
CN(C)CCCN(C(=O)c1ccc(S(=O)(=O)N2CCCc3ccccc32)cc1)c1nc2ccc(F)cc2s1 | -2.08% (inactive)
Cc1cc(-c2n[nH]c(=S)n2/N=C/c2ccco2)n[nH]1 | -9.01% (inactive)
Cc1ccc2c(c1)c1ncn(CCC3=CCCCC3)c(=O)c1n2C | 1.3% (inactive)
COCCNC(=O)CSc1nc2sccc2c(=O)n1-c1ccccc1 | -4.95% (inactive)

Compound | inhibition
COCCNC(=O)c1ccccc1NS(=O)(=O)c1ccc(C)c([N+](=O)[O-])c1 | -5.37% (inactive)
COc1cc(C(C(=O)NC2CCCC2)N(Cc2ccccc2)C(=O)c2snc(C(N)=O)c2N)ccc1O (stereo not drawn) | -1.22% (inactive)
CCNS(=O)(=O)c1ccc(CCC(=O)N2CCN(c3cc(Cl)ccc3C)CC2)cc1 | -3.72% (inactive)
Cc1occc(=O)c1OCc1ccc(F)cc1 | -2.22% (inactive)
Cc1ccc(CNC(=O)C2(C(F)(F)F)C/C(=C\Cc3ccccc3)CCCO2)o1 (stereo not drawn) | -4.26% (inactive) and 0.0699% (inactive)
COc1ccc(NC(=O)CCN2C(=O)/C(=C/c3ccc4c(c3)OCO4)SC2=S)cc1 | -2.97% (inactive)
Cc1ccc(C(=O)Nc2cccc3ncccc23)cc1[N+](=O)[O-] | 11.7% (inactive)
COCCCNc1nc2c(-c3cccc(C)c3)nnn2c2ccc(Cl)cc12 | 9.32% (inactive)
CC(=O)Nc1ccc(S(=O)(=O)N2CCC(C(=O)N[C@@H](Cc3ccccc3)C(=O)O)CC2)cc1 | -6.49% (inactive)
O=C(CCc1nnc2ccc(NCCCN3CCCC3=O)nn12)NCc1ccccc1Cl | 20.3% (inactive)
CCOc1ccc(C(=O)Nc2ccc(S(=O)(=O)Nc3cc(C)on3)cc2)cc1 | -6.4% (inactive)
COc1ccc(Cl)cc1-n1c(=S)sc2c(=O)n(-c3ccc(F)cc3)c(SCC(=O)O)nc21 | 19.4% (inactive)
O=C(CNC(=O)c1cccnc1)N/N=C/c1cccnc1 | -13% (inactive)
Cn1c(CNC(=O)c2ccco2)nnc1SCC(=O)N1CCN(c2ccccc2)CC1 | 4.34% (inactive)
COc1cccc(C(=O)Nc2ccc(N3CCCC3)cc2)c1 | 47.9% (active)
Cc1ccc(CN2CCNC(=O)C2CC(=O)NCc2csc(C(C)C)n2)cc1 (stereo not drawn) | -6.42% (inactive)
COc1ccc(NC(=O)CS(=O)(=O)c2ccccc2)cc1 | 28.2% (active)
N#C/C(=C1\CCCN1)c1nc(-c2ccccc2)cs1 | 76.5% (active)
Cc1ccn(-c2cccc(-n3ccc(C)n3)n2)n1 | 132% (active)
CCOc1ccc(-n2c(SCC(N)=O)nnc2-c2ccco2)cc1 | 1.48% (inactive)
CCc1nc(SCC(=O)Nc2ccccc2OC)n[nH]1 | -3.11% (inactive)
O=C(Nn1c(-c2ccccc2)nc2ccccc2c1=O)c1ccc([N+](=O)[O-])cc1 | -8.82% (inactive)
COc1ccc(N=C(C)c2sc3ccccc3c2O)cc1 | 122% (active)
CCOC(=O)C1CCN(C(=O)Cn2nc(C)c3c(C)n(-c4ccccc4)nc3c2=O)CC1 | -6.47% (inactive)
O=C1c2ccccc2C(=O)N1CCOc1ccc(F)cc1 | 90.8% (active)

Compound | inhibition
O=C(COc1ccccc1)NCCc1nc2ccccc2[nH]1 | -37.8% (inactive)
O=C(NC1CCCC1)C(c1ccc(Cl)cc1)N(C(=O)c1csnn1)C1CC1 (stereo not drawn) | 2.36% (inactive)
Cc1nc2nc(SCC(=O)Nc3cccc(F)c3)[nH]c2cc1Br | 6.55% (inactive)
O=C(NCc1cccc(C(F)(F)F)c1)c1cccc(S(=O)(=O)N2CCN(Cc3ccccc3)CC2)c1 | -21.6% (inactive)
CC(C)(C)C1C/C(=C/c2ccco2)C(=O)/C(=C/c2ccco2)C1 (stereo not drawn) | 46.5% (active)
CCOC(=O)C1(Cc2ccccc2C)CCCN(C(=O)CCc2c(C)noc2C)C1 (stereo not drawn) | 15.6% (inactive)
O=C(COc1ccc(Cl)cc1)Nc1ccc2oc(=O)ccc2c1 | 6.26% (inactive)
Cc1cc(C(C)(C)C)n2nc(C)c(-c3ccccc3)c2n1 | -4.85% (inactive)
COc1nc(NCc2ccc(Cl)cc2)nc(OC)n1 | 45.3% (inactive)
CC(C)Cc1nnc(NC(=O)CN2C(=O)NC3(CCCCC3)C2=O)s1 | -8.2% (inactive)
Cc1cc(C(=O)N/N=C/c2ccccn2)c2ccccc2n1 | -6.51% (inactive)
COC(=O)c1ccccc1NC(=O)CSc1nc2c(c(=O)[nH]1)CCC2 | -2.68% (inactive)
O=C(NCCc1ccccc1)C(=O)NCC1OCCN1S(=O)(=O)c1cccs1 (stereo not drawn) | 15.4% (inactive)
Cc1ccccc1OCC(=O)Nc1nnc(S(=O)(=O)N2CCCC2)s1 | -10.5% (inactive)
COC(=O)c1ccccc1NC(=O)c1ccc(C#N)cc1 | 8.5% (inactive)
O=C(CCc1nnc(CCCCc2ccccc2)o1)NC(c1cccnc1)C(F)(F)F (stereo not drawn) | -12.1% (inactive)
C/[N+]([O-])=C\c1ccc([N+](=O)[O-])o1 | -7.77% (inactive)
CCc1nn(CC(=O)N2CCN(CC)CC2)c(=O)c2cccn12 | -0.821% (inactive)
Cc1cccc(-n2c(C)cc(/C=N/NC(N)=S)c2C)c1 | -4.48% (inactive)
CC(C)Cc1cc(C(=O)Nc2cc(Br)ccc2O)no1 | 85.5% (active)
O=C(O)CSCc1nc2ccccc2s1 | 49.5% (inactive)
Cn1c(=O)c2sccc2n(Cc2ccc(Br)cc2)c1=O | 22.9% (inactive)
CCc1ccc(NC(=O)Nc2ccncc2)cc1 | 58.2% (active)
